Where “and” joins values, the source holds several entries; their conditions need not be identical. Equal entries are not always repeated. Records with an inconclusive call do not appear. Calls of active or inactive are those of the source. Unless noted, calls follow the shape of the dose curve; as a rule, active = well fitted curve in the direction sought with a large enough effect; inconclusive = small, poorly fitted or top-dose-only effect, or another doubt; inactive = no such curve, though single readings can be large; an effect the other way counts as inactive or inconclusive.
Tests used:
[1] = P-glycoprotein substrates identified in KB-8-5-11 adenocarcinoma cell line, qHTS therapeutic library screen (AID 1346987); also: nearly all actives have a fitted effect of over 65% in size; also: potency is read from the fitted curve at half-maximal effect
How it was run: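 Steps: plate 500 KB-8-5-11 cells/well in DMEM + 10% FCS (colchicine removed); pin compounds in dose-response; incubate 72 h, 37 degree C, 5% CO2; add CellTiter-Glo, 5 min; read luminescence.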

[2] = Natriuretic polypeptide receptor (hNpr1) antagonism - Pilot counterscreen GloSensor control cell line (AID 1347045; calls by dose curve; also: series mostly up to about 38 µM)
How it was run: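 Luminescence was read before and 20 min after adding 50 uM SNP, which stimulates soluble guanylyl cyclase. The HEK293 cells expressing the GloSensor cGMP sensor had been preloaded with 2% reagent for 2 h and treated with compound.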

[3] = target: Atrial natriuretic peptide receptor 1 (Homo sapiens) (UniProt P16066); assay: Natriuretic polypeptide receptor (hNpr1) antagonism - Pilot screen (AID 1347049; calls by dose curve;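 also: agonist-evoked cGMP luminescence read 20 min after hNppA addition; series mostly up to about 58 µM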)
Chain of Atrial natriuretic peptide receptor 1 (Homo sapiens) (P16066 whole entry, looked up): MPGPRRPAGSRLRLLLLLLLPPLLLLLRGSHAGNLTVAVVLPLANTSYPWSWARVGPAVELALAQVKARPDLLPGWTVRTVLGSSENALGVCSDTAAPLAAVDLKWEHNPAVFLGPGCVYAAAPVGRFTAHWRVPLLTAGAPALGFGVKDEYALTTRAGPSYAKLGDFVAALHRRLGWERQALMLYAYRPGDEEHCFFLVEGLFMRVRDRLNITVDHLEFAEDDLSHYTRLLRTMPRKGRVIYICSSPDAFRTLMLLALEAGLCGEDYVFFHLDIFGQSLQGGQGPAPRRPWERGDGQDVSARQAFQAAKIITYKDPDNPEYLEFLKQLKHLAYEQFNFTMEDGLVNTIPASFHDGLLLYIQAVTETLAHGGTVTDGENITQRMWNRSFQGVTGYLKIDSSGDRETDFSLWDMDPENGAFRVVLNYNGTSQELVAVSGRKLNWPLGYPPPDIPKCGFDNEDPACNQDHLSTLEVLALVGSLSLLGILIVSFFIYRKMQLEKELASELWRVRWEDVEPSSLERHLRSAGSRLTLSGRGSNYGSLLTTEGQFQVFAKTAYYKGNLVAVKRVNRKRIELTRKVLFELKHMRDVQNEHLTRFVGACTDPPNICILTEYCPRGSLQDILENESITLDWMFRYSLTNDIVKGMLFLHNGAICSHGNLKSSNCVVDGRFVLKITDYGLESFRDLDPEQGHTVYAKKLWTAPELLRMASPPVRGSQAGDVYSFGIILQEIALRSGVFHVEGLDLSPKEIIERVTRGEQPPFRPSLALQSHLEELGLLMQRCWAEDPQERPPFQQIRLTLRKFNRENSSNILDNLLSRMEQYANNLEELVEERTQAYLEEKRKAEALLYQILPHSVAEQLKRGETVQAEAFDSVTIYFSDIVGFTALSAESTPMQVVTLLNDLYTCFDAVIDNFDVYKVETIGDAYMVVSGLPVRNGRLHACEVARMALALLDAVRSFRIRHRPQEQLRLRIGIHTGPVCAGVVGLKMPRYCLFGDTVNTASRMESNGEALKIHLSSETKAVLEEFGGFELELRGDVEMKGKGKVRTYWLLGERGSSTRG
How it was run: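 Readout is cGMP-driven firefly luciferase luminescence in HEK293 cells carrying hNpr1 and a PDE5-domain GloSensor, read before and 20 min after 0.1 nM hNppA stimulation. Cells had 2% substrate reagent for 2 h and test compound for 30 min.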

[4] = target: Atrial natriuretic peptide receptor 2 (Homo sapiens) (UniProt P20594); assay: Natriuretic polypeptide receptor (hNpr2) antagonism - Pilot subtype selectivity assay (AID 1347050; calls by dose curve)
Chain of Atrial natriuretic peptide receptor 2 (Homo sapiens) (P20594 whole entry, looked up): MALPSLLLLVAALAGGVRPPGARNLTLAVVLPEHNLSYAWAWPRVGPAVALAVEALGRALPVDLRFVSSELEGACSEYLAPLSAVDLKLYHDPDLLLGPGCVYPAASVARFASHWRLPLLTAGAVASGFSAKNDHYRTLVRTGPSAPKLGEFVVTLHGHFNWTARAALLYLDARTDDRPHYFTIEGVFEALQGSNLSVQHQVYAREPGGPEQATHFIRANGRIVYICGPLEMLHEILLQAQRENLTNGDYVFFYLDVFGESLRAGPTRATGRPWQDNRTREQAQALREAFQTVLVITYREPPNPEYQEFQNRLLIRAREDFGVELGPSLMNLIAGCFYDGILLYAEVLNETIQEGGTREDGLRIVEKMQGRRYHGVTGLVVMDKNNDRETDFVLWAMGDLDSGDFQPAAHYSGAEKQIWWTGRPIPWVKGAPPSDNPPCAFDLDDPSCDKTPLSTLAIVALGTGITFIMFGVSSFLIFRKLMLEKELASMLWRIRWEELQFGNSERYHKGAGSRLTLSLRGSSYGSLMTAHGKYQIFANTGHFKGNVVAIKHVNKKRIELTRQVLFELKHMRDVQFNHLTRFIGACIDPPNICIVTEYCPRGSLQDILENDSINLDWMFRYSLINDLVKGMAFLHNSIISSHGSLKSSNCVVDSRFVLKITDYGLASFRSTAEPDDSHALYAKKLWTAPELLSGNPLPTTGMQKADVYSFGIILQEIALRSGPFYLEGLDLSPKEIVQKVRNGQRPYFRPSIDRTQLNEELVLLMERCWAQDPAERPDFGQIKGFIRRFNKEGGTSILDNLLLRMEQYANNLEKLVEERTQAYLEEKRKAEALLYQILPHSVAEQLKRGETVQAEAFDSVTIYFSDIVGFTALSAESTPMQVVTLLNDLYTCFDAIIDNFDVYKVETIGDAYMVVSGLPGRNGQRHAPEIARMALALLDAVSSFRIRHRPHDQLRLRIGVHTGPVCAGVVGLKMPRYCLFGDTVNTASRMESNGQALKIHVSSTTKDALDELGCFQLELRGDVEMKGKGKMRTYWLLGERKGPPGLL
How it was run: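 Pilot selectivity screen against hNpr2: HEK293 cGMP-sensor cells are treated with LOPAC1280 compounds, then with hNppC peptide at 1 nM final. The cGMP-driven luminescence change over 20 min at room temperature is the read-out.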

[5] = target: T1, Tyrosine-protein phosphatase non-receptor type substrate 1 (Homo sapiens) + Leukocyte surface antigen CD47 (Homo sapiens) (UniProt P78324+Q08722); assay: CD47-SIRPalpha protein protein interaction - LANCE assay qHTS validation (AID 1347057; active = well fitted curve in the direction sought with a large enough effect in the signal ratio, with a control signal flat, not every such curve was filed as active; the % refers to the signal ratio; also: series mostly up to about 38 µM)
T1 sequence (P78324 whole entry, looked up): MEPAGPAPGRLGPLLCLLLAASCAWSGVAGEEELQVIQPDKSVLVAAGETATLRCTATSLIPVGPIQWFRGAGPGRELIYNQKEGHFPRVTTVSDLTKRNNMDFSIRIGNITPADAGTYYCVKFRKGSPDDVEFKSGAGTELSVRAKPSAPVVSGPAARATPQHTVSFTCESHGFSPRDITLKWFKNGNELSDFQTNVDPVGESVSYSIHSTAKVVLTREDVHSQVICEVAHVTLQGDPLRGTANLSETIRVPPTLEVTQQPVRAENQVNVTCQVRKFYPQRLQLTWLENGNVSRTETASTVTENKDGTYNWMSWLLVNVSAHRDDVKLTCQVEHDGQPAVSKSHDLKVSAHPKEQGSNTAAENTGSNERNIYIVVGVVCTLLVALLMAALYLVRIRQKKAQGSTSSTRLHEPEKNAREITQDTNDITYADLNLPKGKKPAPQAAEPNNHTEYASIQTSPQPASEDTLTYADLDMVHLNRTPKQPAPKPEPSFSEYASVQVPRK
T1 sequence (Q08722 whole entry, looked up): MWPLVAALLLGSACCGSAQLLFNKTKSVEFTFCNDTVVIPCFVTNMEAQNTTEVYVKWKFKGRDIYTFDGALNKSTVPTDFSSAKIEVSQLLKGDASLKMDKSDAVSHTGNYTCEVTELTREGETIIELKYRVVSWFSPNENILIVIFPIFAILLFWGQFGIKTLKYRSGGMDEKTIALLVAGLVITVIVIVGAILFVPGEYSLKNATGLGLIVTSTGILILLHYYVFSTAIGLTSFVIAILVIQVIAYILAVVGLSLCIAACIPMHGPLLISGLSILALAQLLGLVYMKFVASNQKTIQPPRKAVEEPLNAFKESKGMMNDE
How it was run: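 First, His-tagged CD47 and Eu-labelled anti-His antibody met the compound for 30 min; next, site-specifically biotinylated SIRPalpha was added for 30 min; finally streptavidin-APC was added before reading the TR-FRET ratio.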

[6] = target: T1, Tyrosine-protein phosphatase non-receptor type substrate 1 (Homo sapiens) + Leukocyte surface antigen CD47 (Homo sapiens); assay: CD47-SIRPalpha protein protein interaction - HTRF assay qHTS validation (AID 1347058; active = well fitted curve in the direction sought with a large enough effect in the signal ratio, not every such curve was filed as active; the % refers to the signal ratio;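 also: recombinant soluble extracellular CD47 with His tag and biotinylated SIRPalpha domains; series mostly up to about 38 µM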)
How it was run: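 TR-FRET read (Ch1/Ch2 ratio) of soluble extracellular CD47 and Avi-biotinylated SIRPalpha domains in PBS pH 7.4 with 0.05% IGEPAL; 7-point compound titration. Sequential 30 min room-temperature steps; non-biotinylated SIRPalpha as control inhibitor.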

[7] = target: T1, Tyrosine-protein phosphatase non-receptor type substrate 1 (Homo sapiens) + Leukocyte surface antigen CD47 (Homo sapiens); assay: CD47-SIRPalpha protein protein interaction - Alpha assay qHTS validation (AID 1347059);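 also: bead proximity luminescence from CD47 binding SIRPalpha after compound preincubation with SIRPalpha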
How it was run: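 Binding is measured by AlphaScreen proximity: Ni-NTA acceptor beads capture His-CD47, streptavidin donor beads capture biotin-SIRPalpha. Each of three additions (SIRPalpha with compound, CD47, beads) incubates 30 min at room temperature protected from light.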

[8] = target: Parathyroid hormone/parathyroid hormone-related peptide receptor (Homo sapiens) (UniProt Q03431); assay: qHTS for PTHR1 Agonists: Optimization Screen against the NCGC LOPAC library (AID 1347079);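 also: GloSensor cAMP luminescence in HEK-293 GP2 cells expressing human PTHR1 with IBMX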
Chain of Parathyroid hormone/parathyroid hormone-related peptide receptor (Homo sapiens) (Q03431 whole entry, looked up): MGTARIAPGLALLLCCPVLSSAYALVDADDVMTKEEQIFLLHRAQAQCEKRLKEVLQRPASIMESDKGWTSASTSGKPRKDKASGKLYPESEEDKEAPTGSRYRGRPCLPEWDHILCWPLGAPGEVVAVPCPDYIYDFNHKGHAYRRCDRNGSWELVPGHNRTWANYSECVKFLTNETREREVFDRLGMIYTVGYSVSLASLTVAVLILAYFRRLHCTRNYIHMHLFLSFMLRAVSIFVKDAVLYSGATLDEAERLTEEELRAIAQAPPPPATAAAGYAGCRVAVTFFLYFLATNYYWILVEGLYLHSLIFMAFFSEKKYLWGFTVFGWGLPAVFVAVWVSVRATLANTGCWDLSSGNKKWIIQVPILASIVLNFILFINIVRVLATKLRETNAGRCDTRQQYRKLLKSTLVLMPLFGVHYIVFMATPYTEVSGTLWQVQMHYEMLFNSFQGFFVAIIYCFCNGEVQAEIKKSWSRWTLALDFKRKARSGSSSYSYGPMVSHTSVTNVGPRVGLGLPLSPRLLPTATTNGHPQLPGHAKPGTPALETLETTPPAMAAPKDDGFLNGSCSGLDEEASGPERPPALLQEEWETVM
How it was run: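 Agonist readout: GloSensor cAMP luminescence, read after 15 min at room temperature. HEK-293-derived GP2 line carries PTHR1; compounds tested as a titration for 1 hr at 37C in presence of IBMX. M-PTH (1-15) served as control.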

[9] = qHTS of pediatric cancer cell lines to identify multiple opportunities for drug repurposing: Primary screen for TC32 cells (AID 1347089); also: nearly all actives have a fitted effect of over 60% in size
How it was run: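 In the primary qHTS, MIPE compounds were tested at 11 concentrations (0.78 nM to 46 µM) and NPC compounds at 8 (0.59 nM to 46 µM) on TC32 cells for 48 h. CellTiter-Glo luminescence gave viability.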

[10] = qHTS of pediatric cancer cell lines to identify multiple opportunities for drug repurposing: Primary screen for A673 cells (AID 1347092); also: nearly all actives have a fitted effect of over 45% in size; also: potency is read from the fitted curve at half-maximal effect
How it was run: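 48 h compound exposure, A673, 500-1,000 cells/well, 37 degrees C/5% CO2. MIPE: 11-point, 0.78 nM-46 µM; NPC: 8-point, 0.59 nM-46 µM (final). Readout CellTiter-Glo luminescence after 15 min RT.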

[11] = qHTS of pediatric cancer cell lines to identify multiple opportunities for drug repurposing: Primary screen for SK-N-MC cells (AID 1347093); also: potency is read from the fitted curve at half-maximal effect
How it was run: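 Metabolically active cells were quantified by ATP-dependent luminescence (CellTiter-Glo, 15 min at room temperature) following 48 h treatment. Cells had been plated at 500-1,000 per well and settled for 5 h beforehand.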

[12] = qHTS of pediatric cancer cell lines to identify multiple opportunities for drug repurposing: Primary screen for BT-37 cells (AID 1347094); also: potency is read from the fitted curve at half-maximal effect
How it was run: (§1)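 Phenotypic viability qHTS, 48 h compound exposure, CellTiter-Glo luminescence read-out; multi-concentration dosing so that potency and efficacy derive directly from the primary screen's curves.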

[13] = qHTS of pediatric cancer cell lines to identify multiple opportunities for drug repurposing: Primary screen for NB-EBc1 cells (AID 1347095); also: potency is read from the fitted curve at half-maximal effect
How it was run: as §1

[14] = qHTS of pediatric cancer cell lines to identify multiple opportunities for drug repurposing: Primary screen for U-2 OS cells (AID 1347096); also: nearly all actives have a fitted effect of over 50% in size
How it was run: (§2)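 Cells (500-1,000/well) rested 5 h, then received compounds for 48 h; metabolically active cells were measured by CellTiter-Glo luminescence. Final concentrations spanned up to 46 µM (MIPE, 11-point) or 0.59 nM-46 µM (NPC, 8-point) in primary screens, 11-point in follow-ups.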

[15] = qHTS of pediatric cancer cell lines to identify multiple opportunities for drug repurposing: Primary screen for Saos-2 cells (AID 1347097); also: nearly all actives have a fitted effect of over 40% in size; also: potency is read from the fitted curve at half-maximal effect
How it was run: as §1

[16] = qHTS of pediatric cancer cell lines to identify multiple opportunities for drug repurposing: Primary screen for SK-N-SH cells (AID 1347098); also: nearly all actives have a fitted effect of over 65% in size; also: potency is read from the fitted curve at half-maximal effect
How it was run: as §2

[17] = qHTS of pediatric cancer cell lines to identify multiple opportunities for drug repurposing: Primary screen for NB1643 cells (AID 1347099); also: nearly all actives have a fitted effect of over 50% in size; also: potency is read from the fitted curve at half-maximal effect
How it was run: as §1

[18] = NS1 protein of Zika virus - qHTS assay to identify small molecule inhibitors in human HEK 293 cells (AID 1347053); also: series mostly up to about 46 µM; nearly all actives have a fitted effect of over 55% in size
How it was run: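 HEK 293 cells pretreated with compound for 1 h, then infected with ZIKV MR766 (MOI 0.5) for 24 h at 37 C. NS1 detected by TR-FRET with two anti-NS1 antibodies; normalized to uninfected (0%) and infected (100%) wells.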

[19] = qHTS of pediatric cancer cell lines to identify multiple opportunities for drug repurposing: Primary screen for DAOY cells (AID 1347090); also: nearly all actives have a fitted effect of over 55% in size; also: potency is read from the fitted curve at half-maximal effect
How it was run: (§3)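 Cell viability, CellTiter-Glo luminescence; 500-1,000 cells/well, 8- or 11-point titration, 48 h compound exposure at 37 degrees C, 5% CO2. Controls: DMSO neutral, bortezomib 2.3 µM final as positive.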

[20] = qHTS of pediatric cancer cell lines to identify multiple opportunities for drug repurposing: Primary screen for SJ-GBM2 cells (AID 1347091); also: potency is read from the fitted curve at half-maximal effect
How it was run: as §3

Measured: Potency

C/C(=C\C(=O)Nc1ccccc1C(=O)O)c1ccc2ccccc2c1
inactive: [1]

NCCc1ccc(O)c(O)c1
active: [10] 23.5 µM and 10.6 µM | [11] 18.7 µM and 7.5 µM
not listed: [18] | [19] | [20]
inactive: all other assays above

CC(C)(C)NCC(O)c1ccc(O)c(CO)c1 (stereo not given)
not listed: [16]
inactive: all other assays above

O=NN(CCCl)C(=O)NCCCl
not listed: [13] | [16] | [18]
inactive: all other assays above

O=c1n(CCCN2CCN(c3cccc(Cl)c3)CC2)nc2ccccn12
inactive: all assays above

Nc1ccc(S(=O)(=O)Nc2ccnn2-c2ccccc2)cc1
inactive: all assays above

Cc1ccccc1C(OCCN(C)C)c1ccccc1 (stereo not given)
not listed: [16] | [18] | [20]
inactive: all other assays above

CC(=O)Oc1ccccc1C(=O)O
not listed: [19] | [20]
inactive: all other assays above

O=c1[nH]cnc2[nH]ncc12
not listed: [11] | [16] | [17]
inactive: all other assays above

O=C(Nc1nc2ccccc2n1CCN1CCOCC1)c1cccc([N+](=O)[O-])c1
active: [19] 7.43 µM | [20] 14.8 µM | [10] 3.72 µM | [11] 3.32 µM | [12] 7.69 µM | [13] 7.43 µM | [16] 24.1 µM | [17] 7.43 µM
not listed: [4] | [6] | [15]
inactive: all other assays above

CCCc1nn(C)c2c(=O)[nH]c(-c3cc(S(=O)(=O)N4CCN(C)CC4)ccc3OCC)nc12
active: [1] 13.2 µM
not listed: [2] | [3] | [4] | [6] | [8] | [11] | [17]
inactive: all other assays above

CCCCNc1cc(C(=O)O)cc(S(N)(=O)=O)c1Oc1ccccc1
not listed: [6] | [7] | [20]
inactive: all other assays above

CN1CCN(CCCN2c3ccccc3Sc3ccc(C(F)(F)F)cc32)CC1
active: [20] 18.7 µM | [10] 21.1 µM and 296 nM | [11] 1.05 µM | [15] 18.7 µM | [17] 3.32 µM
inactive: [1] | [3] | [18] | [8] | [9] | [19] | [14]

— PubChem BioAssay (NCATS)
